Gal4-VP16 FLuc: VP16 counterscreen qHTS for inhibitors of ROR gamma transcriptional activity. Drosophila S2 Gal4-VP16 UAS-luciferase, luminescence, 20 h. Potency, µM (series often up to 53.6 µM), inactives show at the top dose activity, negative = inhibition, usual class: inhibitors. 310,000 compounds, 3.5% hits;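 note: Gal4-VP16 expression switched on by copper sulfate through the metallothionein promoter; potency is the fitted concentration of half-maximal effect; % is set by controls: 0 for no effect and ±100 for the full control effect; nearly all actives have a fitted effect of over 50% in size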
CtBP-E1A inh: qHTS Assay for Inhibitors of the CtBP/E1A Interaction; AlphaScreen GST-E1A/His-CtBP binding, 1536-well; active compounds read low; CtBP / adenovirus E1A interaction (AlphaScreen); 340,000 compounds, 0.49% hits; activity change, % (no concentration beside the values); in the data active = activity change below about -65%; inconclusive = mostly about -30% to -63%; note: % is set by controls: 0 for no effect and ±100 for the full control effect
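AlphaScreen with 125 nM GST-E1A and 125 nM His-CtBP (5X stocks) in Tris pH 8.0, 300 mM NaCl, BSA, Tween 20, TCEP. Compounds preincubated 2 h at 37 deg C, then glutathione donor/nickel acceptor beads added for 1 h at 37 deg C in dark.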
MBNL1 CUG block: qHTS Assay for Inhibitors of MBNL1-poly(CUG) RNA binding | Muscleblind-like protein 1 (Homo sapiens), Q9NR56 | TR-FRET MBNL1-His/biotin-(CUG)12 binding, 665/545 ratio | Potency, µM (highest dose often 57.5 µM), for the others: top-dose activity change, negative = inhibition, usual class: inhibitors | 280,000 compounds, 0.036% hits; active = well fitted inhibition curve with a large enough effect in the signal ratio, with a control signal flat, not every such curve was filed as active; inconclusive = small, poorly fitted or top-dose-only effect, or effect the other way, or a change in a side signal; inactive = no such curve, though single readings can be large or run the other way; the % refers to the signal ratio; note: potency is the fitted concentration of half-maximal effect; % is set by controls: 0 for no effect and ±100 for the full control effect
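Ratiometric TR-FRET (665 over 545 nm, excitation 340 nm) tracks disruption of MBNL1-His/biotin-(CUG)12 complex after 60 min at room temperature, with compounds at 92 nM to 58 uM final.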
Six1-Eya2 blk: qHTS Assay for Inhibitors of the Six1/Eya2 Interaction; AlphaScreen GST-Six1/His-Eya2 binding, biochemical; active compounds read low; activity change, % (no concentration beside the values); Homeobox protein SIX1 (Homo sapiens) + Protein phosphatase EYA2 (Homo sapiens), …; 360,000 compounds, 0.56% hits; in the data active = activity change below about -65%; inconclusive = mostly about -30% to -63%; note: % is set by controls: 0 for no effect and ±100 for the full control effect
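Compounds are tested against tagged Six1 and Eya2 proteins bridged by glutathione donor and nickel acceptor beads; after a one-hour incubation at 37 °C without light, AlphaScreen emission is recorded.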
RORgamma inh: qHTS for inhibitors of ROR gamma transcriptional activity; Nuclear receptor ROR-gamma (Mus musculus), P51450; Potency, µM (highest dose often 53.6 µM), without a hit: at the top dose activity change, negative = inhibition, most hits filed as inhibitors; Drosophila S2 Gal4-RORgamma UAS-luciferase reporter, 20 h; 310,000 compounds, 5.4% hits; note: potency is the fitted concentration of half-maximal effect; % is set by controls: 0 for no effect and ±100 for the full control effect; nearly all actives have a fitted effect of over 60% in size
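Drosophila S2 cells stably expressing Gal4-DBD/mouse RORγ fusion under metallothionein promoter plus UAS-luciferase; compound 1 h, then 700 uM CuSO4 induction for 20 h at ambient temperature; inhibition read as reduced luminescence.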
CBFb-RUNX1 inh: qHTS Assay for Compounds Blocking the Interaction Between CBF-beta and RUNX1 for the Treatment of Acute Myeloid Leukemia; AID 1477, 2009; Runt-related transcription factor 1 (Homo sapiens) + Core-binding factor subunit beta …; AlphaScreen CBFb-His/RUNX1-biotin binding, biochemical; 230,000 tested, under 10 active; Potency, µM (top dose mostly 59.8 µM), inactives show at the highest dose activity, negative = inhibition, most hits filed as inhibitors; note: % of control where 0% means no effect
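Interaction loss through any mechanism counts as activity. Pre-formed complex of His-CBF-beta and biotin-RUNX1 (30 nM apiece) is incubated with compound 15 min, then with 50 ng nickel and 50 ng streptavidin beads for 90 min before AlphaScreen detection.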
Active calls of the source: *; [ ] = dose if it differs, or a comment. An excerpt weighted towards active compounds, which were near 5.5% of everything screened. Unless noted, calls come from the whole dose curve; as a rule, active = well fitted curve in the direction sought with a large enough effect; inconclusive = small, poorly fitted or top-dose-only effect, or another doubt; inactive = no such curve, though single readings can be large; an effect the other way counts as inactive or inconclusive.

O=C(/C=C/c1c(Cl)cccc1Cl)N1CCOCC1 was read as Gal4-VP16 FLuc 10.1%, MBNL1 CUG block 1.3%, Six1-Eya2 blk 19.3 and RORgamma inh -18.4%[1.91 µM].
For CN(Cc1ccc(Cl)cc1)C(c1cc2ccccc2o1)c1nnnn1C(C)(C)C (stereo unspecified) the results were CtBP-E1A inh 6.9 and Six1-Eya2 blk 10.2.
Cc1ccc(C)n1NC(=O)c1cccc(Cl)c1 was read as Gal4-VP16 FLuc -1.7%, CtBP-E1A inh 6.7, MBNL1 CUG block -3.0%, Six1-Eya2 blk -2.1, RORgamma inh 3.1% and CBFb-RUNX1 inh -8.6%.
Cc1oc(-c2cccc(C(F)(F)F)c2)nc1CN1CCOCC1 was read as Gal4-VP16 FLuc 5.01µM*, CtBP-E1A inh 9.3, MBNL1 CUG block 12.2%, Six1-Eya2 blk -1.7, RORgamma inh 0.794µM* and CBFb-RUNX1 inh -23.6%.
For COc1ccc(CNC(=S)NC2CCCCC2)cc1 the results were Gal4-VP16 FLuc 12.6µM*, CtBP-E1A inh -7.5, MBNL1 CUG block -2.4%, Six1-Eya2 blk -5.0 and RORgamma inh 7.08µM*.
For Cc1ccccc1C(=O)NC(=S)Nc1sc2c(c1C#N)CCCC2 the results were Gal4-VP16 FLuc 11.2µM*, CtBP-E1A inh 2.1, MBNL1 CUG block inconclusive, Six1-Eya2 blk -25.4, RORgamma inh 3.55µM* and CBFb-RUNX1 inh 4.7%.
COc1ccc(-n2c(-c3ccc(Cl)cc3)c[n+]3c2CCc2ccccc2-3)cc1 was read as Gal4-VP16 FLuc 12.6µM*, CtBP-E1A inh -0.4, MBNL1 CUG block -1.8%, Six1-Eya2 blk 5.3, RORgamma inh inconclusive and CBFb-RUNX1 inh -1.4%.
For CC(C)OP(=O)(c1ccc(N(C)C)cc1)C(O)c1ccc(N(C)C)cc1 (stereo unspecified) the results were Gal4-VP16 FLuc 3.8%, MBNL1 CUG block -0.6%, Six1-Eya2 blk 2.0 and RORgamma inh 30.1%.
CC(Oc1ccc(F)cc1)C(=O)Nc1ccccc1C(=O)N1CCCCC1 (stereo unspecified) was read as CtBP-E1A inh 9.0 and Six1-Eya2 blk 3.6.
COc1ccc2nc(NC(=S)N(C)C)sc2c1 was read as Gal4-VP16 FLuc -27.1%, CtBP-E1A inh -24.5, MBNL1 CUG block -1.8%, Six1-Eya2 blk -7.1, RORgamma inh 28.8% and CBFb-RUNX1 inh inconclusive.
CC(CN(C)Cc1nc(Cc2cccc(C(F)(F)F)c2)no1)CN1CCCC1 (stereo unspecified) was read as Gal4-VP16 FLuc -8.2%, CtBP-E1A inh 2.8, MBNL1 CUG block -3.3%, Six1-Eya2 blk -0.5, RORgamma inh 18.4% and CBFb-RUNX1 inh 2.8%.
Screening COC(=O)c1c(NC(=O)C(Cl)Cl)sc2c1C(C(=O)OC)CC2 (stereo unspecified) returned Gal4-VP16 FLuc 7.94µM*, Six1-Eya2 blk -8.2, RORgamma inh 3.98µM* and CBFb-RUNX1 inh 0.5%.
Screening COc1ccc(-c2coc3c(C)c4oc(=O)c(CCC(=O)O)c(C)c4cc23)cc1 returned Gal4-VP16 FLuc -2.4%, CtBP-E1A inh -71.7*, MBNL1 CUG block -2.3%, Six1-Eya2 blk -77.2* and RORgamma inh 21.6%.
NC(=O)c1cc(S(=O)(=O)NCCc2ccc(S(N)(=O)=O)cc2)cs1 was read as Gal4-VP16 FLuc -3.1%, MBNL1 CUG block -1.6%, Six1-Eya2 blk 6.8 and RORgamma inh -4.7%.
For CCn1c(=O)c([N+](=O)[O-])c(Cl)c2ccccc21 the results were Gal4-VP16 FLuc 8.91µM*, CtBP-E1A inh 1.9, MBNL1 CUG block 5.7%, Six1-Eya2 blk -12.9, RORgamma inh 7.94µM* and CBFb-RUNX1 inh 9.0%.

High-throughput results as filed in PubChem.
